Source: the supplement of paper PMC12645437, “Orthogonal IMiD-Degron Pairs Induce Selective Protein Degradation in Cells” (ACS Chemical Biology, 2025)
Whole data set: some 8,300 sequences, median “log2 fold change of degron read counts, EGFP-low vs EGFP+ sorted cells (limma voom), compound-induced degradation” near -1.1, cut for the highest 2% near 3.2. This is one part of a sample in which the highest values are shown more often than they occur.

T1: CRBN, Q96SW2
T1 chain: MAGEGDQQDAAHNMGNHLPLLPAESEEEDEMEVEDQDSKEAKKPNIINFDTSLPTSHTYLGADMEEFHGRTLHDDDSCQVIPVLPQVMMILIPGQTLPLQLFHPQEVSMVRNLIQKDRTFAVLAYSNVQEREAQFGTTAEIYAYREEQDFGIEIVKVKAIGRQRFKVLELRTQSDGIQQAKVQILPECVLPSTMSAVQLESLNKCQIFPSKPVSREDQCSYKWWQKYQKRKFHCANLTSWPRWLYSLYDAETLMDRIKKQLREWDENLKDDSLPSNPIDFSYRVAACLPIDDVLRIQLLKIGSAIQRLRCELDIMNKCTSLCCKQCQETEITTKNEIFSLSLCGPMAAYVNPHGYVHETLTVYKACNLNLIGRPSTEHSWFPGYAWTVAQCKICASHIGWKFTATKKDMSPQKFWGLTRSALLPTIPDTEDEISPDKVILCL


Biological target: T1, CRBN, Q96SW2
Test: log2 fold change of degron read counts, EGFP-low vs EGFP+ sorted cells (limma voom), compound-induced degradation; higher = more compound-induced degradation of the degron-EGFP fusion; degrons are variants of IKZF1/3 zinc finger 2; compound dose not given here
Conditions: Jurkat, 18 h
Protocol: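 Pooled library of 8380 IKZF3 ZF2 degron mutants (positions 146-167 varied within the IKZF3 130-189 degron; only the varied core is printed, flanks not printed) fused to EGFP with IRES-mCherry, lentivirally expressed in Jurkat cells. mCherry+ cells were treated with one IMiD compound for 18 h (dose not stated) and FACS-sorted into EGFP-low and EGFP+ populations. Degron sequences were counted by NGS, and log2FC (EGFP-low vs EGFP+) was estimated by limma voom over 3 biological replicates.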

[1] = compound: compound 19 (5-tert-butyl-thalidomide)
[2] = compound: compound 22 (5-morpholino-thalidomide)
[3] = compound: compound 33 (diphenyl IMiD analogue)
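Also: pooled lentiviral library of zinc finger degron-EGFP fusions in mCherry-positive Jurkat cells, FACS-sorted after compound exposure, with degron abundance counted by next-generation sequencing.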

Row | Sequence | log2 fold change of degron read counts [1] | log2 fold change of degron read counts [2] | log2 fold change of degron read counts [3] | log2 fold change of degron read counts (compound: thalidomide)
1 | FSCNQCGRCFTQKGNLLRHIKL [46F_47S_49N_50Q_52G_53R_54C_55F_67L_, Q9UKT9] | -2.78 | -2.88 | -2.83 | -2.73
2 | FNCPQCGADFTQKGNLLRHIKL [46F_47N_49P_50Q_52G_53A_54D_55F_67L_, Q9UKT9] | -3.44 | -3.57 | -2.75 | -3.69
3 | FFCNICGAEFTQKGNLLRHIKL [46F_47F_49N_50I_52G_53A_54E_55F_67L_, Q9UKT9] | 1.77 | 1.94 | 0.373 | -0.454
4 | FSCPICGHQFTQKGNLLRHIKL [46F_47S_49P_50I_52G_53H_54Q_55F_67L_, Q9UKT9] | -2.3 | -3.17 | -1.53 | -1.82
5 | FSCNQCGRDFTQKGNLLRHIKL [46F_47S_49N_50Q_52G_53R_54D_55F_67L_, Q9UKT9] | -3.12 | -4.04 | -2.59 | -2.97
6 | LFCNQCGFNCTQKGNLLRHIKL [46L_47F_49N_50Q_52G_53F_54N_55C_67L_, Q9UKT9] | -1.81 | -1.88 | -1.92 | -1.45
7 | FECNQCGAHFTQKGNLLRHIKL [46F_47E_49N_50Q_52G_53A_54H_55F_67L_, Q9UKT9] | -2.49 | -3.01 | -2.49 | -2.34
8 | FMCEICGAIFTQKGNLLRHIKL [46F_47M_49E_50I_52G_53A_54I_55F_67L_, Q9UKT9] | -1.18 | -0.577 | 2.14 | 0.96
9 | FQCEICGAIFTQKGNLLRHIKL [46F_47Q_49E_50I_52G_53A_54I_55F_67L_, Q9UKT9] | -0.255 | 3.16 | 2.84 | 3.68
10 | FCCEICGAIFTQKGNLLRHIKL [46F_47C_49E_50I_52G_53A_54I_55F_67L_, Q9UKT9] | 1.48 | 1.57 | 2.5 | 1.97
11 | FICDVCGASFTQKGNLLRHIKL [46F_47I_49D_50V_52G_53A_54S_55F_67L_, Q9UKT9] | -1.49 | 1.22 | 0.774 | 0.427
12 | FACEVCGAHFTQKGNLLRHIKL [46F_47A_49E_50V_52G_53A_54H_55F_67L_, Q9UKT9] | 3.16 | 0.662 | 0.411 | -0.296
13 | FVCEVCGAHFTQKGNLLRHIKL [46F_47V_49E_50V_52G_53A_54H_55F_67L_, Q9UKT9] | -0.244 | 1.53 | 1.35 | 1.87
14 | FTCEVCGAHFTQKGNLLRHIKL [46F_47T_49E_50V_52G_53A_54H_55F_67L_, Q9UKT9] | -0.0867 | 0.738 | 1.47 | 2.04
15 | FRCEVCGAHFTQKGNLLRHIKL [46F_47R_49E_50V_52G_53A_54H_55F_67L_, Q9UKT9] | -1.19 | -1.13 | 0.668 | 0.202
16 | FWCEVCGAHFTQKGNLLRHIKL [46F_47W_49E_50V_52G_53A_54H_55F_67L_, Q9UKT9] | 3.1 | 3.92 | 1.96 | 0.936
17 | FYCEVCGAHFTQKGNLLRHIKL [46F_47Y_49E_50V_52G_53A_54H_55F_67L_, Q9UKT9] | 3.12 | 3.62 | 2.45 | 0.916
18 | LVCEICGFGCTQKGNLLRHIKL [46L_47V_49E_50I_52G_53F_54G_55C_67L_, Q9UKT9] | 1.26 | 1.94 | 0.702 | 2.41
19 | FMCPICGHYFTQKGNLLRHIKL [46F_47M_49P_50I_52G_53H_54Y_55F_67L_, Q9UKT9] | -2.08 | -2.18 | -1.11 | -1.8
20 | FCCDICGAPFTQKGNLLRHIKL [46F_47C_49D_50I_52G_53A_54P_55F_67L_, Q9UKT9] | 2.7 | 2.21 | 0.465 | 0.477
21 | FWCDICGAPFTQKGNLLRHIKL [46F_47W_49D_50I_52G_53A_54P_55F_67L_, Q9UKT9] | 2.91 | 2.32 | 1.2 | -0.538
22 | FFCDICGADFTQKGNLLRHIKL [46F_47F_49D_50I_52G_53A_54D_55F_67L_, Q9UKT9] | -0.121 | -0.935 | -2.01 | -2.27
23 | FFCDICGAPFTQKGNLLRHIKL [46F_47F_49D_50I_52G_53A_54P_55F_67L_, Q9UKT9] | 3.92 | 3.16 | 1.06 | -0.36
24 | FYCDICGAPFTQKGNLLRHIKL [46F_47Y_49D_50I_52G_53A_54P_55F_67L_, Q9UKT9] | 3.86 | 3.56 | 2.02 | 0.27
25 | FVCDICGAPFTQKGNLLRHIKL [46F_47V_49D_50I_52G_53A_54P_55F_67L_, Q9UKT9] | 1.63 | 3.29 | 1.93 | 2.61
26 | FQCDICGAPFTQKGNLLRHIKL [46F_47Q_49D_50I_52G_53A_54P_55F_67L_, Q9UKT9] | 2.56 | 3.14 | 0.968 | 3.35
27 | FMCNICGAVFTQKGNLLRHIKL [46F_47M_49N_50I_52G_53A_54V_55F_67L_, Q9UKT9] | -1.55 | -0.801 | 1.53 | 0.369
28 | FFCEICGHNFTQKGNLLRHIKL [46F_47F_49E_50I_52G_53H_54N_55F_67L_, Q9UKT9] | -2.59 | -3.18 | -2.38 | -2.84
